A selection: hits, their analogues and other compounds. The true share with any hit is near 19%.
Pf growth 48h: Primary qHTS for delayed death inhibitors of the malarial parasite plastid, 48 hour incubation; P. falciparum luciferase growth in erythrocytes, 48 h; Potency, µM (highest dose often 28.7 µM), hits mostly inhibitors; 310,000 compounds, 5.9% hits; AID 504832, 2011
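Luciferase-expressing P. falciparum in infected erythrocytes (2% hematocrit, 0.1% parasitemia final) in RPMI 1640/0.5% Albumax were exposed to compound for 48 hours at 37 C, 5% CO2; growth read as luminescence.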
MARV entry inh: qHTS for inhibitors of binding or entry into cells for Marburg Virus; Marburg virus pseudotyped entry inhibition, cell reporter; Potency, µM (highest dose often 37.8 µM), usual class: inhibitors; 300,000 compounds, 1.8% hits; AID 540276, 2011; calls by dose curve; tested in HEK293 cells
LASV entry inh: qHTS for Inhibitors of binding or entry into cells for Lassa Virus; 300,000 compounds, 1.2% hits; Potency, µM (top dose mostly 37.9 µM), most hits filed as inhibitors; Lassa virus pseudotype entry inhibition, cell reporter; calls by dose curve; tested in HEK293 cells; also: nearly all actives have a fitted effect of over 50% in size
Shiga inhibitor: A qHTS for Small Molecule Inhibitors of Shiga Toxin; inhibition, % at 38.7 µM; AID 2315, 2010; Vero cells, Shiga toxin protein synthesis inhibition reporter; 290,000 compounds, 9.2% hits; in the data active = inhibition mostly above about 28%, no sharp cut-off; inactive = mostly below about 43%
CHX counter: Cycloheximide Counterscreen for Small Molecule Inhibitors of Shiga Toxin. cell reporter, cycloheximide protein synthesis inhibition counterscreen. max response, %. 300,000 compounds, 12% hits. AID 2314, 2010; in the data active = max response mostly above about 13%, no sharp cut-off; inactive = mostly below about 14%; also: read at 38.3 µM for the half of the compounds with a filed dose
Pf growth 96h: Primary qHTS for delayed death inhibitors of the malarial parasite plastid, 96 hour incubation; Potency, µM (doses to about 28.7 µM), most hits filed as inhibitors; P. falciparum luciferase reporter growth, 96 h; 320,000 compounds, 6.9% hits; AID 504834, 2011
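Plates of compound plus infected erythrocytes (2% hematocrit, 0.05% parasitemia final) incubate 96 hours, 37 C, 5% CO2. Detection reagent added; reduced luminescence from the parasites' luciferase reporter flags inhibition.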
Large screens that a line does not name were inactive; ! = not active in a repeat. Unless noted, calls follow the shape of the dose curve; as a rule, active = well fitted inhibition curve with a large enough effect; inconclusive = small, poorly fitted or top-dose-only effect, or another doubt; inactive = no such curve, though single readings can be large or run the other way.

CC(C)(C)OC(=O)NCCCC[C@H](NC(=O)c1[nH]cnc1C(=O)N[C@@H](Cc1ccccc1)C(=O)OC(C)(C)C)C(=O)OC(C)(C)C	Pf growth 48h 2.9µM, Pf growth 96h 3.7µM (no result: MARV entry inh, LASV entry inh)
COc1ccc(C2N=C(N)Nc3nc4ccccc4n32)c(OC)c1OC (centres undefined)	none (no result: Pf growth 48h, Shiga inhibitor, CHX counter, Pf growth 96h)
CC(C)Cn1c(N)c(C(=O)COC(=O)/C=C/c2ccccc2)c(=O)n(C)c1=O	Pf growth 48h inconclusive, MARV entry inh 10µM, LASV entry inh inconclusive, Pf growth 96h 10µM (no result: Shiga inhibitor, CHX counter)
O=C(CCNC(=O)OCc1ccccc1)NC1CCCCC1	Pf growth 96h 3.7µM
O=C(OCCOc1ccccc1Cl)c1ccc(-n2cnnn2)cc1	CHX counter 36
Cc1cc(O)cc(O)c1-c1onc(C(F)(F)F)c1-c1cscn1	MARV entry inh inconclusive
CCc1ccn2cc(-c3cc(-c4ccccc4)no3)nc2c1	CHX counter 36.8 (no result: MARV entry inh, LASV entry inh)
N#Cc1c(N)n(CCc2ccc(F)cc2)c2nc3ccccc3nc12	Pf growth 96h 0.329µM (no result: Pf growth 48h)
Cc1ccc(C)c(NC(=O)C(CC(=O)O)Cc2ccccc2)c1 (centres undefined)	Pf growth 96h inconclusive
O=C(Nc1ccccn1)c1ccc(Cl)c(S(=O)(=O)N2CCCCCC2)c1	MARV entry inh inconclusive (no result: Shiga inhibitor, CHX counter)
Cc1ccc(-c2cc(-c3ccccc3)nc(Cl)n2)cc1	Shiga inhibitor 127.9, CHX counter 46.2
COc1ccc(C(=O)Nc2cccc(C(=O)N3CCCC3)c2)cc1	CHX counter 11
CC1(OC(=O)C2CCCC2)C(=O)C=C2C=C3CCCN3C=C2C1=O (centres undefined)	none (no result: Pf growth 48h, LASV entry inh, Shiga inhibitor, CHX counter, Pf growth 96h)
Cc1ccc(O)c(C=Nc2ccc3[nH]ncc3c2)c1	MARV entry inh inconclusive, Pf growth 96h inconclusive
COc1cccc(C2=CC(c3ccc(C)cc3)n3ncnc3N2)c1 (centres undefined)	Pf growth 48h inconclusive (no result: LASV entry inh)
COc1cccc(NC(=O)c2ccc3c(c2)CCN3S(C)(=O)=O)c1	Shiga inhibitor 50, CHX counter 17
COc1ccccc1C1/C(=C(\O)c2ccc3c(c2)OCCO3)C(=O)C(=O)N1CCCn1ccnc1 (centres undefined)	MARV entry inh inconclusive, Shiga inhibitor 72, CHX counter 32
CC1(C)CC(=O)C2=C(C1)OC(N)=C([N+](=O)[O-])C2c1cccs1 (centres undefined)	none
Cn1c(Sc2nc3ccccc3n2C)nc2ccccc21	MARV entry inh inconclusive, LASV entry inh inconclusive (no result: Pf growth 48h)
CC1(C)CC(=O)C(N=Nc2ccc(Br)cc2)=C(O)C1	none
O=C(C[n+]1ccccc1)Nc1ccc(Cl)c([N+](=O)[O-])c1	Pf growth 96h inconclusive (no result: MARV entry inh, LASV entry inh)
CCC(C)c1ccccc1N1CC(C(=O)Nc2ccc(C)c(S(=O)(=O)N3CCOCC3)c2)CC1=O (centres undefined)	Pf growth 48h 13µM, MARV entry inh inconclusive, Pf growth 96h inconclusive (no result: Shiga inhibitor, CHX counter)
CCN1CCc2c(C#N)c(NCc3ccccc3)nc(N(CC)CC)c2C1	Pf growth 48h 2.6µM, MARV entry inh inconclusive, LASV entry inh 15µM, Pf growth 96h 0.93µM
COc1cccc(OC)c1OCCOc1ccc(C(=O)c2ccccc2)cc1	MARV entry inh inconclusive, LASV entry inh inconclusive, Pf growth 96h 0.37µM
O=C(N/N=C/c1ccccc1)c1cccc2ccccc12	none (no result: Pf growth 48h, Shiga inhibitor, CHX counter, Pf growth 96h)
CCOc1ccc(NC(=O)c2oc3ccccc3c2NC(=O)Cc2ccc(OC)c(OC)c2)cc1	MARV entry inh inconclusive (no result: Pf growth 48h, Shiga inhibitor, CHX counter, Pf growth 96h)
Cc1c(Cl)cccc1NC(=S)N1CCC(N(C)CC2CCCO2)CC1 (centres undefined)	MARV entry inh inconclusive, Pf growth 96h 6.57µM
CCOC(=O)C1(CCOc2ccccc2)CCN(C2Cc3ccccc3C2)CC1	Pf growth 48h inconclusive, Pf growth 96h inconclusive (no result: LASV entry inh)
COc1ccc(/C=N/n2cnnc2)cc1COc1ccccn1	Pf growth 96h 2.1µM
COc1cccc(Cn2cccc(NC(=O)NC3CCCCC3)c2=O)c1	LASV entry inh inconclusive, Pf growth 96h inconclusive
COc1ccccc1CN1C[C@@H]2C[C@@H](c3ccc(C)c(C)c3)N3CCC[C@@]23C1=O	Pf growth 48h inconclusive, MARV entry inh inconclusive, Pf growth 96h 10µM
COc1cc(/C=N/n2cnnc2)ccc1OCCOc1ccccc1	none
CC(=O)Nc1nc2n(n1)C(c1ccccc1)C=C(c1ccccc1)N2 (centres undefined)	Pf growth 96h 5.2µM
COc1ccc(C(=O)NC2CCSc3ccccc32)cc1 (centres undefined)	Shiga inhibitor 35, CHX counter 19 (no result: MARV entry inh, LASV entry inh)
CC(=O)Nc1ccc(NC(=O)c2cc(-c3cc(C)cc(C)c3O)n[nH]2)cc1	Pf growth 48h 12µM, CHX counter 23, Pf growth 96h inconclusive (no result: MARV entry inh, LASV entry inh)
CCCc1c(C(=O)OCC)[nH]c2c1C(=O)CCC2	Pf growth 96h inconclusive (no result: Pf growth 48h, MARV entry inh, LASV entry inh)
COc1ccc(C(=O)c2ccccc2C(=O)c2ccccc2)cc1	none (no result: Pf growth 48h, Shiga inhibitor, CHX counter, Pf growth 96h)
CCN(CC)CCOC(=O)c1ccc(N/C=C(/C#N)c2nc(-c3ccc(OC)cc3)cs2)cc1	Pf growth 48h inconclusive, MARV entry inh 4µM, Pf growth 96h inconclusive
COC(=O)CSCc1nc(-c2ccc(C(=O)OC)cc2)oc1C	LASV entry inh 7.1µM (no result: Pf growth 48h, MARV entry inh, Shiga inhibitor, CHX counter, Pf growth 96h)
Cc1cccc(C)c1OCCSc1n[nH]c(N)n1	none (no result: Pf growth 48h)
Cc1cc(OC(F)F)ccc1NC(=S)NC1CCCC1	Pf growth 48h inconclusive, Pf growth 96h 13µM (no result: MARV entry inh, LASV entry inh)
O=C(NCc1ccccc1)c1c[nH]c2ccccc2c1=O	Pf growth 96h inconclusive (no result: MARV entry inh, LASV entry inh)
COc1ccc(CCNC(=O)COc2nsnc2N2CCOCC2)cc1OC	Pf growth 48h 1.9µM, Pf growth 96h inconclusive
CCOC(=O)C1(Cc2ccccc2)CCN(Cc2ccc(C)s2)CC1	Pf growth 48h inconclusive, MARV entry inh inconclusive
CCc1cccc2sc(NC(=O)C3CC3)nc12	none (no result: MARV entry inh, LASV entry inh)
O=C(N/N=C/c1ccc(F)cc1)c1cc[n+]([O-])cc1	Shiga inhibitor 61, CHX counter 18
C/C(=N\NC(=O)c1cccs1)c1ccc2ccccc2c1	MARV entry inh inconclusive, Shiga inhibitor 41, CHX counter 37
C=C1CCN(C(C(=O)OC)C(C)C)S(=O)(=O)c2ccc(F)cc21 (centres undefined)	Pf growth 48h inconclusive, Pf growth 96h inconclusive (no result: MARV entry inh, LASV entry inh)
COC(=O)c1cccc(-n2c(C)cc(C=O)c2C)c1	MARV entry inh inconclusive, Pf growth 96h inconclusive
CCCOc1ccc(CCC(=O)N/N=C/c2ccc([N+](=O)[O-])o2)cc1	Pf growth 48h inconclusive, Pf growth 96h 12µM (no result: MARV entry inh, LASV entry inh)
CCOc1ccc(NC(=O)C(C)Sc2nnc3cc(C)c4ccccc4n23)cc1 (centres undefined)	none (no result: Pf growth 48h, Shiga inhibitor, CHX counter, Pf growth 96h)
CCCCN(CC)C(=O)CSc1nc2n[nH]c(C)c2c(=N)n1-c1cccc(C)c1	Pf growth 48h inconclusive, Pf growth 96h inconclusive (no result: MARV entry inh)
CC(C)(C)OC(=O)N/N=C/c1cccc([N+](=O)[O-])c1	Shiga inhibitor 82, CHX counter 50, Pf growth 96h inconclusive (no result: MARV entry inh, LASV entry inh)
